# Assay results: the supplement of paper PMC7765376
# Where a name gives a salt, the structure may show the parent alone. Over roughly 1,500 compounds, “Excess HSA synergy score (sum over dose matrix of excess over highest single agent)” has its median near 43; the lowest 2% begin near -900. The sample holds the lowest values, similar compounds and a random draw of the others, so the mix is not that of the screen.
# Test system: PEO-1
# Test: Excess HSA synergy score (sum over dose matrix of excess over highest single agent) (score (summed % response)); higher = less synergy / more antagonism (negative = synergy)
# Details: 72 h, read-out: viability/apoptosis luminescence (CellTiter-Glo or Caspase3-Glo / not stated per table)
# [1] = matrix design: 6x6, 5-fold dilutions (primary screen)
# [2] = matrix design: 10x10, 9-step dilutions (confirmatory)
SMILES,Excess HSA synergy score [1],Excess HSA synergy score [2]
Nc1ccn([C@@H]2CS[C@H](CO)O2)c(=O)n1 [Lamivudine] + CC[C@H](NC(=O)[C@H](C)NC)C(=O)N1C[C@@H](O)C[C@H]1Cc1c(-c2[nH]c3cc(F)ccc3c2C[C@@H]2C[C@H](O)CN2C(=O)[C@H](CC)NC(=O)[C@H](C)NC)[nH]c2cc(F)ccc12 [Birinapant],228,–
COc1cc2ncn(-c3cc(OCc4ccccc4S(C)(=O)=O)c(C#N)s3)c2cc1OC [IKK-3 Inhibitor IX] + CC[C@H](NC(=O)[C@H](C)NC)C(=O)N1C[C@@H](O)C[C@H]1Cc1c(-c2[nH]c3cc(F)ccc3c2C[C@@H]2C[C@H](O)CN2C(=O)[C@H](CC)NC(=O)[C@H](C)NC)[nH]c2cc(F)ccc12 [Birinapant],113,–
Nc1ccn([C@@H]2O[C@H](CO)[C@@H](O)C2(F)F)c(=O)n1 [Gemcitabine] + CC[C@H](NC(=O)[C@H](C)NC)C(=O)N1C[C@@H](O)C[C@H]1Cc1c(-c2[nH]c3cc(F)ccc3c2C[C@@H]2C[C@H](O)CN2C(=O)[C@H](CC)NC(=O)[C@H](C)NC)[nH]c2cc(F)ccc12 [Birinapant],-59.3,-1130
Nc1ccn([C@@H]2CO[C@H](CO)O2)c(=O)n1 [Troxacitabine] + CC[C@H](NC(=O)[C@H](C)NC)C(=O)N1C[C@@H](O)C[C@H]1Cc1c(-c2[nH]c3cc(F)ccc3c2C[C@@H]2C[C@H](O)CN2C(=O)[C@H](CC)NC(=O)[C@H](C)NC)[nH]c2cc(F)ccc12 [Birinapant],152,–
CN1CCN(c2cccc(Nc3nc4c(-c5ccc(S(C)(=O)=O)cc5)cccn4n3)c2)CC1 + CC[C@H](NC(=O)[C@H](C)NC)C(=O)N1C[C@@H](O)C[C@H]1Cc1c(-c2[nH]c3cc(F)ccc3c2C[C@@H]2C[C@H](O)CN2C(=O)[C@H](CC)NC(=O)[C@H](C)NC)[nH]c2cc(F)ccc12 [Birinapant],-105,–
CC(C)c1cc(C(=O)N2Cc3ccc(CN4CCN(C)CC4)cc3C2)c(O)cc1O [Onalespib] + CC[C@H](NC(=O)[C@H](C)NC)C(=O)N1C[C@@H](O)C[C@H]1Cc1c(-c2[nH]c3cc(F)ccc3c2C[C@@H]2C[C@H](O)CN2C(=O)[C@H](CC)NC(=O)[C@H](C)NC)[nH]c2cc(F)ccc12 [Birinapant],13.4,–
COc1ccc(-c2coc3cc(O)cc(O)c3c2=O)cc1 [Biochanin A] + CC[C@H](NC(=O)[C@H](C)NC)C(=O)N1C[C@@H](O)C[C@H]1Cc1c(-c2[nH]c3cc(F)ccc3c2C[C@@H]2C[C@H](O)CN2C(=O)[C@H](CC)NC(=O)[C@H](C)NC)[nH]c2cc(F)ccc12 [Birinapant],235,–
Nc1ccn([C@@H]2O[C@H](CO)[C@@H](O)[C@@H]2O)c(=O)n1 [Cytarabine] + CC[C@H](NC(=O)[C@H](C)NC)C(=O)N1C[C@@H](O)C[C@H]1Cc1c(-c2[nH]c3cc(F)ccc3c2C[C@@H]2C[C@H](O)CN2C(=O)[C@H](CC)NC(=O)[C@H](C)NC)[nH]c2cc(F)ccc12 [Birinapant],-388,-1320
Cc1ccc(C(=O)Nc2cccc(C(F)(F)F)c2)cc1Nc1nc(-c2cccnc2)nc2c1cnn2C + CC[C@H](NC(=O)[C@H](C)NC)C(=O)N1C[C@@H](O)C[C@H]1Cc1c(-c2[nH]c3cc(F)ccc3c2C[C@@H]2C[C@H](O)CN2C(=O)[C@H](CC)NC(=O)[C@H](C)NC)[nH]c2cc(F)ccc12 [Birinapant],-71.3,–
Cc1c(-c2cccc3c(CCCOc4cccc5ccccc45)c(C(=O)O)n(Cc4cccnc4)c23)c(COc2ccc(N3CCN([S+](=O)([O-])N(C)C)CC3)cc2)nn1C + CC[C@H](NC(=O)[C@H](C)NC)C(=O)N1C[C@@H](O)C[C@H]1Cc1c(-c2[nH]c3cc(F)ccc3c2C[C@@H]2C[C@H](O)CN2C(=O)[C@H](CC)NC(=O)[C@H](C)NC)[nH]c2cc(F)ccc12 [Birinapant],51.7,–
Cc1ccccc1C(C(=O)NC1CCCCC1)N(C(=O)Cn1ccnc1C)c1cccc(F)c1 (configuration not stated) + CC[C@H](NC(=O)[C@H](C)NC)C(=O)N1C[C@@H](O)C[C@H]1Cc1c(-c2[nH]c3cc(F)ccc3c2C[C@@H]2C[C@H](O)CN2C(=O)[C@H](CC)NC(=O)[C@H](C)NC)[nH]c2cc(F)ccc12 [Birinapant],12.3,–
Nc1ncn([C@@H]2O[C@H](CO)[C@@H](O)[C@H]2O)c(=O)n1 [5-Azacitidine] + CC[C@H](NC(=O)[C@H](C)NC)C(=O)N1C[C@@H](O)C[C@H]1Cc1c(-c2[nH]c3cc(F)ccc3c2C[C@@H]2C[C@H](O)CN2C(=O)[C@H](CC)NC(=O)[C@H](C)NC)[nH]c2cc(F)ccc12 [Birinapant],-38.5,–
C[C@@H](O)[C@H](NC(=O)[C@@H]1CSSC[C@H](NC(=O)[C@H](N)Cc2ccccc2)C(=O)N[C@@H](Cc2ccc(O)cc2)C(=O)N[C@H](Cc2c[nH]c3ccccc23)C(=O)N[C@@H](CCCCN)C(=O)N1)C(N)=O + CC[C@H](NC(=O)[C@H](C)NC)C(=O)N1C[C@@H](O)C[C@H]1Cc1c(-c2[nH]c3cc(F)ccc3c2C[C@@H]2C[C@H](O)CN2C(=O)[C@H](CC)NC(=O)[C@H](C)NC)[nH]c2cc(F)ccc12 [Birinapant],120,–
CC(C)(C(=O)NCC(F)(F)C(F)(F)F)C(=O)N[C@@H]1C(=O)Nc2ccccc2-c2ccccc21 + CC[C@H](NC(=O)[C@H](C)NC)C(=O)N1C[C@@H](O)C[C@H]1Cc1c(-c2[nH]c3cc(F)ccc3c2C[C@@H]2C[C@H](O)CN2C(=O)[C@H](CC)NC(=O)[C@H](C)NC)[nH]c2cc(F)ccc12 [Birinapant],-141,–
CC(=O)NCC(=O)N1[C@@H]2CC[C@H]1c1ccc(Nc3ncc(C(F)(F)F)c(NC4CCC4)n3)cc12 + CC[C@H](NC(=O)[C@H](C)NC)C(=O)N1C[C@@H](O)C[C@H]1Cc1c(-c2[nH]c3cc(F)ccc3c2C[C@@H]2C[C@H](O)CN2C(=O)[C@H](CC)NC(=O)[C@H](C)NC)[nH]c2cc(F)ccc12 [Birinapant],-154,–
COc1cc2ncn(-c3cc(OCc4ccccc4C(F)(F)F)c(C(N)=O)s3)c2cc1OC + CC[C@H](NC(=O)[C@H](C)NC)C(=O)N1C[C@@H](O)C[C@H]1Cc1c(-c2[nH]c3cc(F)ccc3c2C[C@@H]2C[C@H](O)CN2C(=O)[C@H](CC)NC(=O)[C@H](C)NC)[nH]c2cc(F)ccc12 [Birinapant],-51.1,–
C[C@@H](Oc1cc(-n2cnc3ccc(CN4CCN(C)CC4)cc32)sc1C(N)=O)c1ccccc1C(F)(F)F + CC[C@H](NC(=O)[C@H](C)NC)C(=O)N1C[C@@H](O)C[C@H]1Cc1c(-c2[nH]c3cc(F)ccc3c2C[C@@H]2C[C@H](O)CN2C(=O)[C@H](CC)NC(=O)[C@H](C)NC)[nH]c2cc(F)ccc12 [Birinapant],-274,-1360
Cc1ccc(F)c(NC(=O)Nc2ccc(-c3cccc4[nH]nc(N)c34)cc2)c1 [Linifanib] + CC[C@H](NC(=O)[C@H](C)NC)C(=O)N1C[C@@H](O)C[C@H]1Cc1c(-c2[nH]c3cc(F)ccc3c2C[C@@H]2C[C@H](O)CN2C(=O)[C@H](CC)NC(=O)[C@H](C)NC)[nH]c2cc(F)ccc12 [Birinapant],-40,–
CCCCN1CCC(CNC(=O)c2c3n(c4ccccc24)CCCO3)CC1 [Piboserod hydrochloride] + CC[C@H](NC(=O)[C@H](C)NC)C(=O)N1C[C@@H](O)C[C@H]1Cc1c(-c2[nH]c3cc(F)ccc3c2C[C@@H]2C[C@H](O)CN2C(=O)[C@H](CC)NC(=O)[C@H](C)NC)[nH]c2cc(F)ccc12 [Birinapant],-0.918,–
Nc1ccn([C@@H]2O[C@H](CO)[C@@H](O)[C@H]2O)c(=O)n1 [Cytidine] + CC[C@H](NC(=O)[C@H](C)NC)C(=O)N1C[C@@H](O)C[C@H]1Cc1c(-c2[nH]c3cc(F)ccc3c2C[C@@H]2C[C@H](O)CN2C(=O)[C@H](CC)NC(=O)[C@H](C)NC)[nH]c2cc(F)ccc12 [Birinapant],170,–
Cn1cc(-c2ccc3nnc(C(F)(F)c4ccc5ncccc5c4)n3n2)cn1 + CC[C@H](NC(=O)[C@H](C)NC)C(=O)N1C[C@@H](O)C[C@H]1Cc1c(-c2[nH]c3cc(F)ccc3c2C[C@@H]2C[C@H](O)CN2C(=O)[C@H](CC)NC(=O)[C@H](C)NC)[nH]c2cc(F)ccc12 [Birinapant],40.5,–
N#CC(c1ccnc(NCCc2cccnc2)n1)c1nc2ccccc2s1 (configuration not stated) [JNK Inhibitor V] + CC[C@H](NC(=O)[C@H](C)NC)C(=O)N1C[C@@H](O)C[C@H]1Cc1c(-c2[nH]c3cc(F)ccc3c2C[C@@H]2C[C@H](O)CN2C(=O)[C@H](CC)NC(=O)[C@H](C)NC)[nH]c2cc(F)ccc12 [Birinapant],-67.5,–
O=C(c1ccc(F)c(F)c1Nc1ccc(I)cc1F)N1CC(O)([C@@H]2CCCCN2)C1 [Cobimetinib] + CC[C@H](NC(=O)[C@H](C)NC)C(=O)N1C[C@@H](O)C[C@H]1Cc1c(-c2[nH]c3cc(F)ccc3c2C[C@@H]2C[C@H](O)CN2C(=O)[C@H](CC)NC(=O)[C@H](C)NC)[nH]c2cc(F)ccc12 [Birinapant],148,–
Cc1cnc(Nc2ccc(F)cc2Cl)nc1-c1c[nH]c(C(=O)N[C@H](CO)c2cccc(Cl)c2)c1 + CC[C@H](NC(=O)[C@H](C)NC)C(=O)N1C[C@@H](O)C[C@H]1Cc1c(-c2[nH]c3cc(F)ccc3c2C[C@@H]2C[C@H](O)CN2C(=O)[C@H](CC)NC(=O)[C@H](C)NC)[nH]c2cc(F)ccc12 [Birinapant],192,–
